This note sets out measurements from PubChem BioAssay AID504727 (Broad Institute, 2011).

The source made the active and inactive calls.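 How the source made its calls: active means fitted half-maximal concentration AC50 at or below ten times the highest valid tested dose, with signal falling as DNA is displaced (actives reach about 34 µM in these data); inconclusive means flat fit at moderate signal loss, or poor fit quality; inactive means the rest, including signal rising instead of falling.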

The assay can be described thus: DNA intercalators displacing acridine orange, dose response, artefact control for KSHV LANA DNA-binding inhibitor project, biochemical, fluorescence polarization, cherry-picked samples, set 2 (AID 504727). Conditions: AC50: Acridine orange-DNA displacement; series mostly up to 35 µM.
As to `CCc1ccc(C2CC(c3cccc(Cl)c3)n3nc(N)nc3N2)cc1` (stereo not drawn), the AC50 entry was “inactive”.

As for `O=C(O)CCCN1C(=O)/C(=C/C=C/c2ccco2)SC1=S`, the AC50 entry is “inactive”.

Consider `O=C(Nc1ccccc1F)C(=Cc1sc(N2CCOCC2)nc1-c1ccccc1)C(=O)Nc1ccccc1F`, for which the AC50 is 25.1 µM (active).

Regarding `O=C(NC1CCCCC1)c1cc([N+](=O)[O-])ccc1N1CCOCC1`, the AC50 entry is “inactive”.

On to `CCOc1ccc2noc3c2c1C(=O)c1ccccc1-3`, for which the AC50 was 0.728 µM (active).

With `C=CCn1c(C)cc(-c2csc(NC(=O)CCc3nc4ccccc4c(=O)[nH]3)n2)c1C`, the AC50 entry was “inactive”.

For the molecule `Cc1cccc(N2C(=O)c3cccc4c(N)ccc(c34)C2=O)c1`, the AC50 is 4.82 µM (active).

In the case of `Cc1cnc(NC(=O)Cc2c[nH]c3ccccc23)s1`, the AC50 result is “inactive”.

With `Nc1nc(-c2ccc(C(=O)O)cc2)cs1`, the AC50 result is “inactive”.

Take `Cc1ccc(NC(=S)N/C(=N/S(=O)(=O)c2ccccc2)c2ccccc2)cc1`: the AC50 entry was “inactive”.

Turning to `O=C(COC(=O)c1ccc([N+](=O)[O-])o1)NCCCc1ccccc1`, the AC50 entry is “inactive”.

Consider `Cn1c(N)c(C(=O)COC(=O)c2ccc(Cl)c(S(=O)(=O)N3CCCC3)c2)c(=O)n(C)c1=O`, for which the AC50 result was “inactive”.

With `Cc1ccc(NC(=O)c2ccc(Cl)c(S(=O)(=O)N3CCc4ccccc43)c2)nc1`, the AC50 result was “inactive”.

Take `COc1cc(SC)ccc1C(=O)Nc1nc(C)cs1`: the AC50 result is “inactive”.

Regarding `O=C(O)C1C2C=CC(CC2)C1C(=O)O` (stereo not drawn), the AC50 result was “inactive”.

For `O=C(c1ccc2c(c1)CCN2S(=O)(=O)c1ccccc1)N1CCN(c2ccc(F)cc2)CC1`, the AC50 entry is “inactive”.

Consider `NNc1nnc2c3cc(F)ccc3n(Cc3ccccc3)c2n1`, for which the AC50 result is “inactive”.

In the case of `CC(C)Cc1nc(SCC(=O)Nc2nnc(CC(C)C)s2)n[nH]1`, the AC50 entry was “inactive”.

On to `O=C(Cn1ncc(N2CCCC2)c(Cl)c1=O)c1ccc(Cl)cc1`, for which the AC50 entry is “inactive”.

Take `NS(=O)(=O)c1ccc(N=Nc2c[nH]c(=O)c(O)c2)cc1`: the AC50 was 15.8 µM (active).

On to `O=C(O)CCN1C(=O)/C(=C\c2ccc(-c3nc4ccccc4s3)o2)SC1=S`, for which the AC50 result was “inactive”.

On to `CN(c1ccc(OCC(=O)OCC(=O)c2c(N)n(C)c(=O)n(C)c2=O)cc1)S(=O)(=O)c1ccc2ccccc2c1`, for which the AC50 result was “inactive”.

As for `C/C(=N/NC(=O)c1ccncc1)c1cc2ccc(O)cc2oc1=O`, the AC50 was 0.343 µM (active).

As for `Cc1ccccc1NC(=S)NC(C)CCc1ccccc1` (stereo not drawn), the AC50 result is “inactive”.

Regarding `Cc1cc(C)n2nc(C(=O)OC(C)C(=O)c3cc(C)c(C)cc3C)nc2n1` (stereo not drawn), the AC50 entry was “inactive”.

For `COc1ccc(N(CC(=O)NCc2ccc3c(c2)OCO3)C(=O)c2csnn2)cc1`, the AC50 entry was “inactive”.

`COc1ccc(OC2CCN(S(=O)(=O)c3ccc(OC)cc3)CC2)cc1`: the AC50 entry is “inactive”.

In the case of `Cn1c(=O)c(N)c2c3c(c(Br)ccc31)C(=O)c1ccccc1-2`, the AC50 was 2.99 µM (active).

With `O=C1C=C(c2ccoc2)N2CCC[C@H]2C1`, the AC50 result was “inactive”.

Turning to `Nc1ccc2c(O)cc(S(=O)(=O)O)cc2c1`, the AC50 result is “inactive”.

As to `Cc1cc(-c2nnc(SCC(=O)Nc3ccccc3)n2C)no1`, the AC50 entry is “inactive”.

Take `NS(=O)(=O)c1cc(C(=O)NC2CCSc3ccccc32)ccc1Cl` (stereo not drawn): the AC50 result is “inactive”.

In the case of `O=[N+]([O-])c1cccc(CSc2nc3ccccc3[nH]2)c1`, the AC50 result was “inactive”.

For `Cc1ccc(NC(=O)CN2C(=O)N/C(=C/c3cc(C)n(-c4ccc(C(=O)O)cc4)c3C)C2=O)cc1`, the AC50 result was “inactive”.

Turning to `COc1ccc(NC(=O)CN(C)CC(=O)Nc2ccc(N3CCOCC3)cc2)c([N+](=O)[O-])c1`, the AC50 result was “inactive”.

As for `COc1ccc2nc3ccccc3[n+]([O-])c2c1`, the AC50 is 26 µM (active).

Take `O=C1CN=C(Nc2ccccc2Cl)N1Cc1ccc2c(c1)OCO2`: the AC50 entry was “inactive”.

With `COC(=O)c1ccccc1-c1c2ccc(=N)cc-2oc2cc(N)ccc12`, the AC50 was 0.035 µM (active).
